EWS-Fli inh – EWS/Fli-driven NR0B1 reporter inhibitors, primary screen, A673 cells, NR0B1 luciferase, luminescence, MLPCN library; viability-normalised; inhibition, % at 12.6 µM; actives 0.67% (n = 350,000); AID 651661, 2012;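 active = mean inhibition of at least 50% after viability correction, with every replicate also passing that limit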;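 also: firefly luciferase signal divided by Alamar Blue viability fluorescence both relative to DMSO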
GSIS activator – GLuc luminescence reporter in INS-1E cells, primary screen for activators of glucose-dependent secretion of insulin; AID 743287, 2014; INS-1E GLuc reporter insulin secretion, 2-3 h; actives 0.61% (n = 370,000); activation, % at 16.6 µM;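 active = lowest replicate activation of at least 40%, so every replicate reaches that level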;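 also: 0% = median of neutral control wells and 100% = median of IBMX positive control wells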
PGC1a acetyl inh – inhibitors of PGC1a acetylation signal, primary screen, cell-based, U2OS, AlphaScreen, inhibitor mode; actives 0.17% (n = 350,000); inhibition, % at 15.6 µM; AID 651687, 2012; AlphaScreen anti-acetyl-lysine; with virally co-expressed GCN5 acetyltransferase;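 active = every replicate shows inhibition of at least 40%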;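 also: 0% = neutral control wells and 100% = positive control wells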
HIV Env fusion – inhibitors of HIV-1 Env-driven cell-cell fusion, primary screen, HeLa-JRFL effector, CEM21 target cells, luciferase; inhibition, % at 12.3 µM; actives 1.1% (n = 360,000); AID 651610, 2012;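 active = mean replicate inhibition score of at least 50 and every replicate individually at or above 50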;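 also: 0% = plate neutral controls and 100% = maraviroc near 300 nM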
PAX8 inh HTS – inhibitors of PAX8-driven TPO luciferase reporter, primary screen, RMG-I cells, single concentration; inhibition, % at 12.6 µM; AID 652154, 2013; SteadyGlo, 24 h; actives 1.2% (n = 360,000);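 active = mean replicate inhibition at least 60% with every replicate also reaching 60%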;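 also: luciferase light reporting Pax8 driven TPO promoter activity; plate controls were median of neutral control wells for no effect and mitoxantrone controls for full effect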
CFTR F508del cor – F508del CFTR correction, initial screen, CFBE line, single point | CFBE cells, YFP halide quenching; stimulated with forskolin plus potentiator P3; % fluorescence drop versus neutral controls | activity (quench increase), % at 7.58 µM | actives 0.36% (n = 350,000);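 active = mean added fluorescence quench of at least 8% versus neutral control, with both replicates also reaching 8%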;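 also: cells transiently co-express mutant CFTR-F508del with the halide-sensitive YFP; corrector assay measuring rescue of mutant channel to the surface after 24 h compound exposure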
* hit, by the source's call; [ ] = another dose, or the depositor's remark. Shown are actives, neighbours in structure and some others; about 2.7% of the full set was active somewhere.

O=C(Nc1nc(-c2cc3ccccc3o2)cs1)c1ccc(S(=O)(=O)N2CCCC2)cc1 was read as EWS-Fli inh 6, GSIS activator -2, PGC1a acetyl inh -9, HIV Env fusion 57*, PAX8 inh HTS 23 and CFTR F508del cor 5.
`C[C@@H]1CN([C@H](C)CO)C(=O)c2ccccc2-c2ccccc2CO[C@@H]1CN(C)S(=O)(=O)c1ccc(C(F)(F)F)cc1` gave EWS-Fli inh 6, GSIS activator -8, PGC1a acetyl inh -9, HIV Env fusion -23[16.7 µM], PAX8 inh HTS -14 and CFTR F508del cor 3.
Screening C[C@H](CO)N1C[C@H](C)[C@H](CN(C)Cc2ccc(Cl)c(Cl)c2)Oc2ccc(NC(=O)Nc3ccc4c(c3)OCO4)cc2CC1=O returned EWS-Fli inh -4, GSIS activator -14, PGC1a acetyl inh -5, HIV Env fusion 17[16.7 µM], PAX8 inh HTS 26 and CFTR F508del cor -2.
`COc1ccc(-c2nnn(Cc3nc(N)nc(N4CCOCC4)n3)n2)cc1OC` gave GSIS activator 96* and PGC1a acetyl inh -6.
`CCS(=O)(=O)N(C)C[C@@H]1N[C@H](CO)[C@@H]1c1ccc(C#CC2CCCC2)cc1` gave EWS-Fli inh -15, GSIS activator 9 and CFTR F508del cor 1.
For Cc1cccc(C)c1NC(=S)Nc1c(C)n(C)n(-c2ccccc2)c1=O the results were EWS-Fli inh 2, GSIS activator 0, PAX8 inh HTS 76* and CFTR F508del cor 1.
For Cc1ccsc1/C=N/NC(=O)c1ccncc1 the results were EWS-Fli inh -6, GSIS activator 27, PGC1a acetyl inh -2, HIV Env fusion 5, PAX8 inh HTS -4 and CFTR F508del cor -1.
Screening COc1ccc(NC(=O)Nc2ccc3c(c2)CC(=O)N([C@@H](C)CO)C[C@@H](C)[C@H](CN(C)Cc2ccc(Cl)c(Cl)c2)O3)cc1 returned EWS-Fli inh 11, GSIS activator -5, PGC1a acetyl inh -11, HIV Env fusion 9[16.7 µM], PAX8 inh HTS 72* and CFTR F508del cor 4.
For CCCN1C[C@H](C)[C@H](OC)CN(C)C(=O)c2ccc(NC(=O)c3cccc(OC)c3)cc2OC[C@@H]1C the results were EWS-Fli inh 10, GSIS activator 13, PGC1a acetyl inh -1, HIV Env fusion -11[16.7 µM] and CFTR F508del cor 1.
For O=C(NN=Cc1cc(Cl)ccc1[N+](=O)[O-])c1cccc2ccccc12 the results were EWS-Fli inh 1, GSIS activator 5, HIV Env fusion -11, PAX8 inh HTS -8 and CFTR F508del cor -2.
O=C(C#Cc1ccccc1)c1ccccc1 was read as EWS-Fli inh 70*, GSIS activator 11, PGC1a acetyl inh -29, HIV Env fusion -41, PAX8 inh HTS 46 and CFTR F508del cor -10.
Cc1ccc(S(=O)(=O)N[C@@H]2CC[C@H](CCNC(=O)C3CC3)O[C@H]2CO)cc1 was read as EWS-Fli inh 2, GSIS activator 15, PGC1a acetyl inh -7, HIV Env fusion -10[16.7 µM] and CFTR F508del cor 1.
`C[C@@H]1CCCCO[C@@H](CN(C)S(=O)(=O)c2cccs2)[C@H](C)CN([C@@H](C)CO)C(=O)c2cc(NS(=O)(=O)c3ccc(F)cc3)ccc2O1` gave EWS-Fli inh 5, GSIS activator -13, PGC1a acetyl inh -2, HIV Env fusion -1[16.7 µM], PAX8 inh HTS 7 and CFTR F508del cor 0.
Screening O=C(O)CCCc1ccc2c(c1)CCc1ccccc1-2 returned EWS-Fli inh 63*, GSIS activator 12, HIV Env fusion 63*, PAX8 inh HTS -34 and CFTR F508del cor 1.
Screening C=CCN=C1NC(c2ccc(F)cc2)C(C(=O)OC)=C(C)N1C (stereo unspecified) returned EWS-Fli inh -3, GSIS activator -2, HIV Env fusion -6, PAX8 inh HTS 2 and CFTR F508del cor 1.
`O=C1c2cccnc2C(Nc2cccc(F)c2)N1Cc1ccco1` (stereo unspecified) gave EWS-Fli inh -14, GSIS activator 70*, PGC1a acetyl inh 0, HIV Env fusion -118, PAX8 inh HTS -18 and CFTR F508del cor -2.
Screening Cc1noc(C)c1NC(=O)Nc1ccc2c(c1)CC(=O)N([C@H](C)CO)C[C@@H](C)[C@H](CN(C)Cc1ccncc1)O2 returned EWS-Fli inh -5, GSIS activator 2, PGC1a acetyl inh 8, PAX8 inh HTS 11 and CFTR F508del cor 3.
`COc1ccc([C@@H]2[C@@H]3C(=O)N(C(C)(C)C)C(=O)[C@@H]3[C@]3(CC(C)C)C(=O)N(c4ccc(C(F)(F)F)cc4)C(=O)N23)cc1` gave EWS-Fli inh -5, GSIS activator 3, HIV Env fusion 109*, PAX8 inh HTS -25 and CFTR F508del cor 5.
Screening CCCCCCc1cc2cc(-c3nnc(-c4ccccc4O)o3)c(=O)oc2cc1O returned GSIS activator -17, PGC1a acetyl inh -1 and HIV Env fusion 6.
COc1ccc(NC(=O)c2cc(CC(C)C)nc3ccccc23)cc1 was read as EWS-Fli inh 11, PGC1a acetyl inh -13, HIV Env fusion 78* and PAX8 inh HTS 56.
Cc1nn(-c2nc3ccccc3[nH]2)c(=O)c2ccccc12 was read as EWS-Fli inh 88*, GSIS activator 17, PGC1a acetyl inh -9, HIV Env fusion 72*, PAX8 inh HTS 105* and CFTR F508del cor -1.
Screening O=C(C[C@H]1C[C@H]2c3cc(NC(=O)C4CCC4)ccc3O[C@H]2[C@@H](CO)O1)NCc1ccc2c(c1)OCO2 returned EWS-Fli inh -5, GSIS activator 6, PGC1a acetyl inh 6, HIV Env fusion 78*[16.7 µM], PAX8 inh HTS 4 and CFTR F508del cor -1.
Screening CCS(=O)(=O)Nc1ccc2c(c1)C(=O)N(C)C[C@H](OC)[C@@H](C)CN(C)[C@H](C)CO2 returned EWS-Fli inh 11, GSIS activator 20, PGC1a acetyl inh 2, HIV Env fusion 12[16.7 µM] and CFTR F508del cor 1.
COc1ccc(S(=O)(=O)N2C[C@H](O)COC[C@H]3O[C@@H](CC(=O)NCc4ccc(Cl)c(Cl)c4)CC[C@@H]32)cc1 was read as EWS-Fli inh 13, GSIS activator -25, PGC1a acetyl inh -10, HIV Env fusion 13[16.7 µM], PAX8 inh HTS 20 and CFTR F508del cor 0.
CCN(C(=O)CSc1nncn1-c1ccccc1)c1c(N)n(Cc2ccccc2)c(=O)[nH]c1=O was read as EWS-Fli inh 4, PGC1a acetyl inh -6, PAX8 inh HTS 56 and CFTR F508del cor 0.
For C[C@@H]1CCCCO[C@@H](CN(C)CC2CCCCC2)[C@H](C)CN([C@H](C)CO)C(=O)c2cc(NC(=O)Nc3ccccc3)ccc2O1 the results were EWS-Fli inh 24, GSIS activator -25, PGC1a acetyl inh -18, HIV Env fusion 41[16.7 µM], PAX8 inh HTS 86* and CFTR F508del cor -2.
For C[C@@H]1CN([C@@H](C)CO)C(=O)c2cc(NS(C)(=O)=O)ccc2O[C@@H](C)CCCCO[C@H]1CN(C)S(=O)(=O)c1ccc(Cl)cc1 the results were EWS-Fli inh -16, GSIS activator -4, PGC1a acetyl inh -3, HIV Env fusion 2[16.7 µM], PAX8 inh HTS -9 and CFTR F508del cor 0.

Screens: PubChem BioAssay, Broad Institute
